18 compounds from PubChem BioAssay can be followed below.

The nature of test [1]: antimalarial activity against Dd2 strain (AID 2302;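 active = growth inhibition above 50% at the single 2 µM test dose, taken to imply half-maximal potency below 2 µM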;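 also: 0% = DMSO untreated growth and 100% = chloroquine plus artemisinin killed control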). The conditions noted are these: P. falciparum Dd2 in RBCs, LDH growth readout, 72 h; at 2 µM; active compounds read high.
A short description of test [2]: HepG2 cytotoxicity, primary screen, cytotoxicity control for P. falciparum antimalarial project, cell-based, ATP luminescence (AID 2303;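 active = inhibition above 50%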;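 also: 0% = DMSO wells and 100% = digitonin-killed cells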). The conditions noted are these: HepG2 viability, 24-48 h, at 10 µM, active compounds read high.
Test [3] has as its target L-lactate dehydrogenase (Plasmodium falciparum (isolate CDC / Honduras)) (UniProt Q27743). The experiment in a line: PfLDH activity inhibition – cell lysate, 3D7 strain, counter-screen for P. falciparum growth inhibition project (AID 2304).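 Also: 0% = vehicle and 100% = reference inhibitor.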 The conditions noted are these: P. falciparum 3D7 crude extract, LDH APAD/NBT absorbance; at 2 µM; active compounds read high. (In general: The purpose of a counterscreen is to sort out artefacts and off-target activity.)

Test [4] is described as follows: inhibition of 3D7 malaria parasite growth – strain 3D7 (AID 2306).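 Also: 0% = DMSO wells and 100% = chloroquine plus artemisinin control wells.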 The conditions noted are these: P. falciparum 3D7 erythrocytic growth, LDH absorbance, 72 h; at 2 µM; active compounds read high.
Test [5] concerns the target Calcium-dependent protein kinase 1 (Plasmodium falciparum (isolate 3D7)) (UniProt P62344). In words: PfCDPK1 kinase inhibitors, biochemical, TCAMS library (AID 1159585; cut-off not given, nearly all actives have IC50 up to about 0.98 µM;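 also: inhibitors leave more ATP so luminescence rises with inhibition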). Particulars: recombinant PfCDPK1, Kinase-Glo ATP depletion luminescence. (In general: Kinase-Glo reads ATP consumption through a luciferase reaction.)
For test [6], the target named is Plasmodium falciparum protein kinase 6 (PK6, PF3D7_1337100) (UniProt Q8IDW1). The experiment in a line: PfPK6 kinase inhibitors, biochemical, TCAMS library (AID 1159586). Particulars: recombinant PfPK6, Kinase-Glo ATP depletion luminescence.
For test [7], the target named is Protein kinase 7 (PK7), Plasmodium falciparum 3D7 (PF3D7_0213400) (UniProt Q7YTF7). The experiment in a line: inhibition of Plasmodium PK7 catalytic activity – biochemical, TCAMS antimalarial set, Kinase-Glo luminescence (AID 1159587). The conditions noted are these: recombinant PfPK7, Kinase-Glo ATP depletion luminescence.
Test [8] deals with Calcium-dependent protein kinase 4 (Plasmodium falciparum (isolate 3D7)) (UniProt Q8IBS5). The experiment in a line: PfCDPK4 kinase inhibitors, biochemical, TCAMS library (AID 1159588; cut-off not given, nearly all actives have IC50 up to about 0.91 µM). Particulars: recombinant PfCDPK4, Kinase-Glo ATP depletion luminescence.

Unmarked numbers belong to inactive results. For part of these data: Entries with a potency or affinity are not part of this list. Activity calls are given as the source filed them. Unless noted, no rule for the calls is given here.

Sequence of Protein kinase 7 (PK7), Plasmodium falciparum 3D7 (PF3D7_0213400) (Q7YTF7 1-343): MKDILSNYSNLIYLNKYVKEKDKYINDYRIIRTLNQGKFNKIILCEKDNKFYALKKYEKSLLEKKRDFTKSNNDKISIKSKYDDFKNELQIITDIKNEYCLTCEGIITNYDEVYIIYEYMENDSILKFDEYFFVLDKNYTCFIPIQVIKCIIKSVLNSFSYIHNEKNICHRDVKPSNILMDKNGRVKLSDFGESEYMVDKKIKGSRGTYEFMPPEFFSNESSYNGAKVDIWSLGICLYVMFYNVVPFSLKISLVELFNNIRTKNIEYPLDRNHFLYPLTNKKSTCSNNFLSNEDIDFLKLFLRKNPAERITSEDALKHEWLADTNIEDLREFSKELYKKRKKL
Sequence of Calcium-dependent protein kinase 1 (Plasmodium falciparum (isolate 3D7)) (P62344 whole entry, looked up): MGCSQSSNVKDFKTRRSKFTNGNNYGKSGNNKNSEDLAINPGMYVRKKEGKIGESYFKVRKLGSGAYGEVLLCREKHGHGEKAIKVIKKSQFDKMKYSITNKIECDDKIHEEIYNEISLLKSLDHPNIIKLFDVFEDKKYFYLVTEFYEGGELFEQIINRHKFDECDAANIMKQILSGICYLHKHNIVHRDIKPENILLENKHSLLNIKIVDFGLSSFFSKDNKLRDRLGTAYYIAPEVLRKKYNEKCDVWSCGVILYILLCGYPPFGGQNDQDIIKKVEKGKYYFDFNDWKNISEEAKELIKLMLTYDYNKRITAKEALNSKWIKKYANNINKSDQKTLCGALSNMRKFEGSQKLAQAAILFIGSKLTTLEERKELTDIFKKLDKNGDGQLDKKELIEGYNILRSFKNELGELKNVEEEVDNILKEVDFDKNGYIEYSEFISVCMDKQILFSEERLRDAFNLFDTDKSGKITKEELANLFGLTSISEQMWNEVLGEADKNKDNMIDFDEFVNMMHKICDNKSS
Sequence of L-lactate dehydrogenase (Plasmodium falciparum (isolate CDC / Honduras)) (Q27743 whole entry, looked up): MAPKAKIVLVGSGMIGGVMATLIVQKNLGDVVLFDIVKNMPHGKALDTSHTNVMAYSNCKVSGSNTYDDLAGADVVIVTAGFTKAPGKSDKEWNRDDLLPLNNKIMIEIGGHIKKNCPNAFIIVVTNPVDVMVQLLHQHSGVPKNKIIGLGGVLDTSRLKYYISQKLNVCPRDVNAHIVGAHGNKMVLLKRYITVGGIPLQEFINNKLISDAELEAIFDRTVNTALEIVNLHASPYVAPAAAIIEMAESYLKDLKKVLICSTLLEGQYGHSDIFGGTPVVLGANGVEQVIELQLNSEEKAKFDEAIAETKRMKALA
Sequence of Plasmodium falciparum protein kinase 6 (PK6, PF3D7_1337100) (Q8IDW1 1-305): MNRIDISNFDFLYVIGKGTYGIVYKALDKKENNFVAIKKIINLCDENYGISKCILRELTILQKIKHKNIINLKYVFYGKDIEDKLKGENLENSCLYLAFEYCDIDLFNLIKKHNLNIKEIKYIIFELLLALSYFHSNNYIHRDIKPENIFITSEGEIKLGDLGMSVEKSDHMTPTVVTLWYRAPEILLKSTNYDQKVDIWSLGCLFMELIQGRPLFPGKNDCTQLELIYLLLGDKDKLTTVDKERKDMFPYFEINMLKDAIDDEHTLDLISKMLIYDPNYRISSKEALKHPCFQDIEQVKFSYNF
Sequence of Calcium-dependent protein kinase 4 (Plasmodium falciparum (isolate 3D7)) (Q8IBS5 whole entry, looked up): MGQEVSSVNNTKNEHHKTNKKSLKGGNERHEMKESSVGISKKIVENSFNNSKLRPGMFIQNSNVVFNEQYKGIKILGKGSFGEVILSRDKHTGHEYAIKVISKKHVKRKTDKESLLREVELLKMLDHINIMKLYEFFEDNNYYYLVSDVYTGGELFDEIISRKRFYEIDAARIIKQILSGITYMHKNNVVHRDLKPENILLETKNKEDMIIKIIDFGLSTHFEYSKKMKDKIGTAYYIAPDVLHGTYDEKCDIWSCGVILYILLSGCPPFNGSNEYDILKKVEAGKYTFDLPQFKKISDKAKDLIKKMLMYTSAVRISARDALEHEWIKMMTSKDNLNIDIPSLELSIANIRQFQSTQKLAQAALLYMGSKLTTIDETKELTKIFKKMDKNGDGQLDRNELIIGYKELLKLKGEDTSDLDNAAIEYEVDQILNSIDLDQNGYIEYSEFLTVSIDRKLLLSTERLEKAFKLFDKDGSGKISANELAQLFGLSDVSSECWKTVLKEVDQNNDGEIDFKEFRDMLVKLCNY

Turning to `Fc1ccc2nc(-c3cccc(-c4ccc(CNCCN5CCNCC5)cc4)c3)[nH]c2c1`, the growth inhibition in test [1] was -3%; in test [4] it was 90% (active). Further, the inhibition (commonly the relative decrease from the control value, in per cent) in test [2] was 9%; in test [3] it was -2%. The outcome in test [5], in test [6], in test [7] and in test [8] was inactive.

On to `CCCC(C)Nc1nc(C)cc(NCCC(=O)Nc2ccccc2)n1` (centres undefined), for which the growth inhibition in test [1] was 11%; in test [4] it was 96% (active). The inhibition is 12% in test [2] and -4% in test [3]. In addition, the result in test [5], in test [6], in test [7] and in test [8] was inactive.

As to `CCOC(=O)C1=C(C)NC2=C(C(=O)C(C(=O)OC)C(C)C2)C1c1cc(Br)c(OCC)c(OC)c1` (centres undefined), the growth inhibition is 99% (active) in test [1] and 101% (active) in test [4]. Besides, the values for the inhibition in test [2] and in test [3] were 8% and 0%, respectively. For the same compound, the result in test [5], in test [6], in test [7] and in test [8] was inactive.

For `FC(F)(F)c1ccc2nc(-c3ccc(-c4cccc(CNCCN5CCNCC5)c4)s3)[nH]c2c1`, the growth inhibition in test [1] was 39%; in test [4] it was 91% (active). In addition, the inhibition is 22% in test [2] and 5% in test [3]. Also, the result in test [5], in test [6], in test [7] and in test [8] was inactive.

For the compound `CC[C@H](C)CNC(=O)c1ccnc(-c2cccc(CN3CCC(N4CCCC4)CC3)c2)c1`, the growth inhibition is 12% in test [1] and 97% (active) in test [4]. Besides, the inhibition in test [2] is -8%; in test [3], -2%. The outcome in test [5], in test [6], in test [7] and in test [8] was inactive.

With `CCOc1ccc(C(Cc2ccccc2)NC(=O)c2cccnc2)cc1OCC` (centres undefined), the results for the growth inhibition in test [1] and in test [4] were 98% (active) and 100% (active), respectively. The inhibition in test [2] is -21%; in test [3], 5%. In addition, the outcome in test [5], in test [6], in test [7] and in test [8] was inactive.

With `CC(=O)NCCCCC1NC2(C(=O)N(Cc3ccc(C(C)(C)C)cc3)c3ccccc32)C2C(=O)N(C3CCCCC3)C(=O)C12` (centres undefined), the results for the growth inhibition in test [1] and in test [4] were 71% (active) and 91% (active), respectively. For the same compound, the inhibition in test [2] was -2%; in test [3] it was -3%. In addition, the result in test [5], in test [6], in test [7] and in test [8] was inactive.

As for `CCCC1(NC[C@@H](O)[C@H](Cc2ccccc2)NC(=O)c2cc(NCC)cc(N3CCCCS3(=O)=O)c2)CCCC1`, the growth inhibition was 97% (active) in test [1] and 101% (active) in test [4]. Besides, the inhibition in test [2] is -1%; in test [3], -5%. The result in test [5], in test [6], in test [7] and in test [8] was inactive.

With `COc1cc(NC(=O)/C=C/c2cc(F)cc(F)c2F)cc(OCCN2CCC(O)(c3ccccc3)CC2)c1`, the growth inhibition in test [1] was 82% (active); in test [4], 103% (active). For the same compound, the inhibition in test [2] was 54% (active); in test [3], 6%. In addition, the outcome in test [5], in test [6], in test [7] and in test [8] was inactive.

Consider `CC(C)NC(C)(C)CN(Cc1ccc(-c2ccc(C(F)(F)F)cc2)cc1)C(=O)Cn1c(CCc2cccc(F)c2F)nc(=O)c2ccccc21`, for which the growth inhibition was 68% (active) in test [1] and 94% (active) in test [4]. Moreover, the inhibition in test [2] is 44%; in test [3], 3%. In addition, the outcome in test [5], in test [6], in test [7] and in test [8] was inactive.

Turning to `Clc1ccc(OC2CCC(Cn3ccnc3)(c3ccc(Cl)cc3Cl)CC2)c(Cl)c1` (centres undefined), the growth inhibition was 86% (active) in test [1] and 98% (active) in test [4]. Further, the inhibition is 4% in test [2] and -4% in test [3]. Also, the outcome in test [5], in test [6], in test [7] and in test [8] was inactive.

With `COC1(C)Oc2ccc3cccc([N+](=O)[O-])c3c2C1=O` (centres undefined), the figures for the growth inhibition in test [1] and in test [4] were -4% and 98% (active), respectively. For the same compound, the inhibition in test [2] was 3%; in test [3], -2%. Besides, the result in test [5], in test [6], in test [7] and in test [8] was inactive.

Take `O=C(NCCN1CCC(NC(=O)c2ccc(-c3ccccn3)s2)CC1)c1cccc(C(F)(F)F)c1`: the growth inhibition in test [1] is 24%; in test [4], 97% (active). Also, the inhibition is 4% in test [2] and -4% in test [3]. Further, the outcome in test [5], in test [6], in test [7] and in test [8] was inactive.

On to `O=C(Nc1ccc(C(F)(F)F)cc1)NC1CCN(c2ccnc3ccccc23)C1` (centres undefined), for which the growth inhibition is 89% (active) in test [1] and 102% (active) in test [4]. The inhibition in test [2] was 13%; in test [3], 0%. The result in test [5], in test [6], in test [7] and in test [8] was inactive.

Turning to `COC(=O)c1cc(NC(=O)Nc2ccc(Cn3ncc(N4CCCNCC4)c(Cl)c3=O)cc2)cc(C(=O)OC)c1`, the growth inhibition in test [1] is 90% (active); in test [4] it was 96% (active). The inhibition was -3% in test [2] and 3% in test [3]. Further, the result in test [5], in test [6], in test [7] and in test [8] was inactive.

On to `Cc1cc(Oc2ccc(-n3ccnc3)cc2)nc(N2CCN(CCCN3CCCC3)CC2)n1`, for which the figures for the growth inhibition in test [1] and in test [4] were 7% and 90% (active), respectively. Besides, the figures for the inhibition in test [2] and in test [3] were 5% and 0%, respectively. Besides, the result in test [5], in test [6], in test [7] and in test [8] was inactive.

As for `NC(=O)Nc1ccc2c(Nc3ccc(OCc4ccccc4)cc3)ncnc2c1`, the growth inhibition was 20% in test [1] and 84% (active) in test [4]. In addition, the inhibition in test [2] was -1%; in test [3] it was 3%. The outcome in test [5], in test [6], in test [7] and in test [8] was inactive.

Take `O=C(CNc1ccncc1)c1c[nH]c2ccccc12`: the growth inhibition in test [1] is 62% (active); in test [4] it was 90% (active). The results for the inhibition in test [2] and in test [3] were 31% and -3%, respectively. For the same compound, the outcome in test [5], in test [6], in test [7] and in test [8] was inactive.
